Hits are enriched below; roughly 2.6% of the tested compounds scored in any of these assays.
HepG2 tox: HepG2 cytotoxicity, counter-screen for TGF-b inhibitors | HepG2 CAGA-GFP viability, ATP luminescence, 18 h | 410,000 tested, 0.76% active | Potency, µM (top dose mostly 46.1 µM), for the others: top-dose activity change, negative = cytotoxicity, usual class: cytotoxic; note: potency is the fitted concentration of half-maximal effect
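HepG2 CAGA-GFP cells (1000/well, DMEM with 1% FBS) received compound, then TGF-beta at 500 pg/mL final, and were incubated 18 hours at 37 degrees C. Viability was read by CellTiter-Glo luminescence. Media-only wells were set as complete cell-killing and DMSO as no toxicity.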
ATXN2 expr inh: ATXN2 expression inhibition. 360,000 tested, 0.72% active. Potency, µM (highest dose often 57 µM), without a hit: at the top dose activity change, negative = inhibition, most hits filed as inhibitors. HEK-293 ATXN2-luciferase reporter, luminescence, 24 h. AID 1745845; note: potency is the fitted concentration of half-maximal effect; % is set by controls: 0 for no effect and ±100 for the full control effect; nearly all actives have a fitted effect of over 55% in size
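ATXN2-luciferase reporter cells (luciferase flanked by upstream and downstream ATXN2 gene portions) were treated 24 h at 37 °C with compounds at up to 57 uM. SteadyGlo luminescence gave expression; GF-AFC fluorescence gave viability.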
uPA generation: blocks generation of uPA at the cell surface; cell surface uPA generation assay, qHTS; Potency, µM (series often up to 38.3 µM), inactives show at the highest dose activity change, negative = inhibition, hits mostly inhibitors; 330,000 tested, 0.31% active; AID 540303; active = well fitted inhibition curve with a large enough effect; inconclusive = small, poorly fitted or top-dose-only effect; inactive = no such curve, though single readings can be large or run the other way; tested in mouse RAW 264.7 cells; note: potency is the fitted concentration of half-maximal effect; % is set by controls: 0 for no effect and ±100 for the full control effect; nearly all actives have a fitted effect of over 55% in size
S2 tox: viability counter-screen for ATXN expression inhibitors; 400,000 tested, 0.49% active; AID 651635; Potency, µM (series often up to 56.7 µM), actives largely listed as cytotoxic; S2 cells (HEK-293 line with an ATXN2-luciferase reporter) viability, CellTiter-Fluor protease fluorescence, 24 h; note: potency is the fitted concentration of half-maximal effect; nearly all actives have a fitted effect of over 40% in size
Giardia killer: kills Giardia lamblia; AID 540267; activity change, % at 7.66 µM, hits read low; Giardia lamblia trophozoite viability; 340,000 tested, 0.15% active; in the data active = activity change below about -80%; inconclusive = between about -30% and that limit;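 note: parasites exposed to compound for two days anaerobically before the ATP read; % is set by controls: 0 for no effect and ±100 for the full control effect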
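Trophozoites 100 cells/well + cpd; 48 hrs, 37 deg C, anaerobic. ATPLite 1-Step added, 15-30 min RT, luminescence read (ATP-based viability).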
TGFb SMAD3 inh: blocks TGF-b signaling; HepG2 CAGA-GFP TGF-b/SMAD3 reporter, GFP fluorescence, 18 h; TGF-beta stimulated, 500 pg/mL final; Potency, µM (series often up to 46.1 µM), for the others: top-dose activity, negative = inhibition, hits mostly inhibitors; 410,000 tested, 1.2% active; AID 588855; note: potency is the fitted concentration of half-maximal effect; % is set by controls: 0 for no effect and ±100 for the full control effect; nearly all actives have a fitted effect of over 65% in size
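HEPG2 CAGA-GFP cells (1000/well, DMEM with 1% FBS) were pre-incubated 2 h at 37 degrees C, given compound by pin tool, then stimulated with TGF-beta at 500 pg/mL final for 18 h before per-cell GFP fluorescence imaging.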
The depositor's hits bear a star; i = inactive; u = inconclusive; x = no result given; ! = not active in a repeat. Unless noted, calls come from the whole dose curve; as a rule, active = well fitted curve in the direction sought with a large enough effect; inconclusive = small, poorly fitted or top-dose-only effect, or another doubt; inactive = no such curve, though single readings can be large; an effect the other way counts as inactive or inconclusive.

SMILES | HepG2 tox | ATXN2 expr inh | uPA generation | S2 tox | Giardia killer | TGFb SMAD3 inh
COc1cc2ccccc2cc1C(=O)N1CCN(c2nc3c(C)cc(C)cc3s2)CC1 | -21% | u | x | i | x | u
COc1ccc(OCc2ccc(-c3nc(C#N)c(NCc4ccccc4)o3)o2)cc1 | -22% | -16% | x | i | x | u
C=C1[C@@H](O)[C@H](CC(C)C)N(Cc2ccccc2Br)S1(=O)=O | 10µM* | -28% | u | x | u | 8.9µM*
[O-][n+]1cccc(/C(Cl)=N/OC[C@@H](O)CN2CCCCC2)c1 | x | 14% | x | i | x | x
Cc1ccc(C(=O)Nc2cnc3ccccc3c2)cc1 | -29% | 2.2µM* | -7% | i | u | -30%
Cc1cccc2c(C(O)c3cn(C)c4ccccc34)c[nH]c12 (stereo not given) | -35% | x | x | x | x | u
COc1ccc(C2=Nn3c(nnc3-c3ccccc3Cl)SC2)cc1OCC1CC1 | -18% | u | u | u | -5 | 10µM*
CCCCCCC[n+]1ccc(/C=C/c2c(C)[nH]c3ccccc23)c2ccccc21 | -114% | x | x | x | x | 13µM*
CN1[C@@H]2CC[C@H]1CC(NC(=O)n1c(=O)[nH]c3ccccc31)C2 (stereo not given in full) | x | -15% | x | u | x | x
CCOC(=O)c1ccc(N2C(=O)c3n[nH]c(-c4ccco4)c3C2c2ccc(OCC)cc2)cc1 (stereo not given) | -76% | x | x | x | x | 7.1µM*
CCOC(=O)c1[nH]cnc1N=Nc1c(O)ccc2ccccc12 | 4% | 11µM* | -10% | 10µM* | -7 | 0%
CC(C)N(C(=O)[C@H]1C[C@H](CC(=O)NCCCN(C)C)C(=O)N2CCc3c([nH]c4cc(-c5ccco5)ccc34)[C@]12C)C(C)C | 20µM* | u | 1% | 32µM* | 0 | u
CCN(CC)C1CCN(C(=O)c2cnn(-c3nccc(-c4ccco4)n3)c2C(C)C)C1 (stereo not given) | x | x | x | i | x | x
Clc1ccc2oc(-c3ccccc3)cc(=NCCCN3CCOCC3)c2c1 | -40% | 8% | -1% | x | -87* | u
O=C(NCC1(N2CCOCC2)CCCC1)c1cnn(-c2nccc(-c3cccs3)n2)c1C1CC1 | x | x | x | i | x | x
O=C(CCl)Nc1cc(SCC(O)CO)cc([N+](=O)[O-])c1 (stereo not given) | -90% | 4µM* | -16% | 8.9µM* | 10 | 2.8µM*
O=C(NCCNC(=O)c1ccccc1O)c1ccccc1O | 5% | -4% | 6% | i | 5 | 2%
O=C(C[n+]1cccc(Cl)c1)c1ccc(O)c(O)c1 | 6% | x | x | x | x | 6%
C=C1CCN(C(CC(C)C)C(=O)Nc2nc3ccc(Cl)cc3s2)S(=O)(=O)c2ccccc21 (stereo not given) | -3% | x | x | x | -8 | u
CC(C)(C)c1ccc(C(=O)C[n+]2ccc(Cl)c3ccc(Cl)cc32)cc1 | -55% | x | x | x | x | u
COc1ccccc1-n1c(-c2ccccc2)c[n+]2c1CCc1ccccc1-2 | -21% | 6.7µM*! | 11µM*! | u | -5 | 13µM*
COc1ccc(/C=N/NC(=O)c2ccc(O)cc2)cc1CN1CCCc2ccccc21 | -9% | 2% | -11% | i | u | 13µM*
C=CCNC(=S)Nc1sc2c(c1C(N)=O)CCCC2 | 11µM* | -3% | -2% | i | 9 | -23%
CNC(=O)c1ccc(C)c(-n2c(C)cc(OCc3ccc(F)cc3F)c(Br)c2=O)c1 | x | 1% | x | x | x | x
COC(=O)/C(=C1/Oc2ccc(C(C)(C)C)cc2S1)C(F)(F)F | 4% | 40% | 17% | i | -3 | -1%
SMILES | HepG2 tox | ATXN2 expr inh | uPA generation | S2 tox | Giardia killer | TGFb SMAD3 inh
NCCCNc1ccc(Br)cn1 | x | x | x | x | -18 | x
O=C(O)CCSc1ncnc2sc(-c3ccccc3)cc12 | -16% | 2µM* | -1% | i | 9 | 16%
O=C(Nc1ccc(Cl)cc1Cl)c1ccc2c(c1)OCCO2 | -18% | 1% | 4.5µM* | i | -29 | -20%
CCCCCCCCn1c2c(c(=N)c3ccccc31)CCC2 | -22% | 7.5µM* | -16% | u | -17 | u
O=c1c([N+](=O)[O-])cccn1Cc1cccc(Br)c1 | 1% | 3% | -6% | i | -85* | 17%
CCCN1CCN(CCCNC(=O)c2ccc3c(c2)sc2nc(-c4ccc(C)cc4)cn23)CC1 | -64% | x | x | x | x | u
O=C(/C=C/NNC(=O)c1ccccc1)c1ccc([N+](=O)[O-])cc1 | -49% | 7.5µM* | -7% | u | -15 | u
C[C@H]1C(=O)N(S(=O)(=O)c2ccc([N+](=O)[O-])cc2)[C@H]1c1ccc(F)cc1 | 5% | x | x | x | 6 | 1%
c1ccc(-c2c(-c3ccccc3)n(Cc3ccco3)c3ncnc(NCCCn4ccnc4)c23)cc1 | 20µM* | u | 4% | x | 9 | u
O=c1cc2oc3cc(O)c(O)cc3c(-c3ccccc3O)c-2cc1O | -23% | x | -13% | i | -2 | 16%
COc1ccccc1C1CCN(C(=O)c2ccc(C(C)(C)C)cc2)CC1 | -58% | 17% | -17% | i | 3 | 13µM*
COc1ccccc1-c1ccnc(-n2ncc(C(=O)N3CCN(C(C)C)CC3)c2-c2ccco2)n1 | x | x | x | i | x | x
CCCC(CC)Sc1nc2c([nH]1)c(=S)n(C)c(=O)n2C (stereo not given) | -1% | -28% | 5% | i | -17 | 7.9µM*
COc1cc(-c2oc3ccc(C)cc3c(=O)c2O)cc(OC)c1OC | -42% | u | x | x | x | 2.5µM*
CCNC(=O)CC1SC(=Nc2ccc(Cl)cc2)N(CC)C1=O (stereo not given) | 13µM* | x | 7% | i | 1 | u
COC(=O)c1ccc(-n2c(C)cc(C(=O)COC(=O)C3=COCCO3)c2C)cc1 | 1% | 12% | -1% | i | 17 | 0%
COc1cccc(-c2nc3ccccc3s2)c1 | -4% | 92% | -6% | i | -18 | 6%
Cn1nnnc1SCC(=O)NCCc1ccc(Cl)cc1 | 16µM* | -1% | 2% | i | 4 | -13%
CC(C)N=C(NC#N)SCc1ccccc1F | -3% | 10% | x | i | 1 | -5%
COc1ccccc1NC(=O)c1nc(SCc2ccc(F)cc2)ncc1Cl | -16% | x | x | x | x | -1%
CCc1ccc(CNCc2c(C(=O)O)n(Cc3cccc(F)c3)c3cc(OC)ccc23)cc1 | -101% | u | x | 32µM* | x | u
CC(=O)NCC(=O)N1[C@H]2CC[C@H]1c1cc(Nc3ncc(C(F)(F)F)c(NC4CCC4)n3)ccc12 | x | 4.9µM* | x | x | x | x

Screening results from PubChem.
